Results: PubChem BioAssay (NCI)
Compounds without any hit were thinned out: in the full panel of roughly 83,000, 20% have a hit.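 Method: cells in 96-well plates; compound added at one concentration; 48 h incubation; percent growth measured; values under 10 scored active.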 Active and inactive are the calls of the source.

Key:
Assay in all cases: NCI-60 one-dose screen, 48 h (100 = growth as untreated, 0 = no growth, -100 = all killed)
HCT-15 colon = details: 10 µM unless noted
HT29 colon = details: 10 µM unless noted
SNB-19 CNS = details: 10 µM unless noted
U251 CNS = details: 10 µM unless noted
PC-3 prostate = details: 10 µM unless noted
SK-MEL-5 melanoma = details: 10 µM unless noted
LOX IMVI melanoma = details: 10 µM
SK-MEL-28 melanoma = details: 10 µM unless noted
SK-MEL-2 melanoma = details: 10 µM unless noted
EKVX NSCLC = details: 10 µM unless noted
SN12C renal = details: 10 µM unless noted
UO-31 renal = details: 10 µM unless noted
TK-10 renal = details: 10 µM unless noted
ACHN renal = details: 10 µM unless noted
CAKI-1 renal = details: 10 µM unless noted
A498 renal = details: 10 µM unless noted
CCRF-CEM leukemia = details: 10 µM unless noted
MOLT-4 leukemia = details: 10 µM unless noted
UACC-62 melanoma = details: 10 µM unless noted
SNB-75 CNS = details: 10 µM unless noted

Measured: growth

O=C(Cn1c(/C=C/c2ccccc2)nc2ccccc2c1=O)Nc1ccccc1
inactive: HCT-15 colon 76.6% | HT29 colon 98.5% | SNB-19 CNS 67.8% | U251 CNS 35.8% | PC-3 prostate 76.1% | SK-MEL-5 melanoma 97.3% | LOX IMVI melanoma 43.2% | SK-MEL-28 melanoma 111% | SK-MEL-2 melanoma 94.7% | EKVX NSCLC 124% | SN12C renal 31% | UO-31 renal 24.7% | TK-10 renal 75.6% | CCRF-CEM leukemia 71.4% | MOLT-4 leukemia 73%
active: ACHN renal 1.89% | CAKI-1 renal 8.48% | A498 renal -29.9%

O=C(Cn1c(/C=C/c2ccccc2)nc2ccccc2c1=O)Nc1ccc(Cl)cc1
active: UO-31 renal -24.6% | TK-10 renal -12% | ACHN renal -65.6% | A498 renal -15.5%
inactive: HCT-15 colon 78% | HT29 colon 75.5% | SNB-19 CNS 52.8% | U251 CNS 20.1% | PC-3 prostate 72.6% | SK-MEL-5 melanoma 103% | UACC-62 melanoma 90.4% | LOX IMVI melanoma 25.4% | SK-MEL-2 melanoma 114% | EKVX NSCLC 98.6% | SN12C renal 19.2% | CAKI-1 renal 20.4% | CCRF-CEM leukemia 85.6% | MOLT-4 leukemia 86.9%

CCCCSc1nc(Nc2ccc(S(N)(=O)=O)cc2)c(C#N)c(-c2cc(OC)c(OC)c(OC)c2)n1
active: LOX IMVI melanoma 7.76% | MOLT-4 leukemia -29.9%
inactive: HCT-15 colon 25.7% | HT29 colon 42% | U251 CNS 43.3% | PC-3 prostate 16.7% | SK-MEL-5 melanoma 20.5% | UACC-62 melanoma 21.9% | SK-MEL-28 melanoma 35.1% | SK-MEL-2 melanoma 87.7% | EKVX NSCLC 55.2% | SN12C renal 23.1% | UO-31 renal 12.1% | TK-10 renal 82.2% | ACHN renal 12.2% | CAKI-1 renal 34.9% | A498 renal 88.1% | CCRF-CEM leukemia 22.1%

COc1c(F)ccc(C(=O)Nc2ccc3nc(NC(=O)C4CCCN(S(=O)(=O)c5cccc(C(F)(F)F)c5)C4)sc3c2)c1F (centres undefined)
inactive: HCT-15 colon 69.1% | HT29 colon 83.2% | SNB-19 CNS 72.6% | U251 CNS 69.8% | PC-3 prostate 50.3% | SK-MEL-5 melanoma 89.3% | UACC-62 melanoma 83.3% | LOX IMVI melanoma 86.5% | SK-MEL-28 melanoma 98.2% | SK-MEL-2 melanoma 83.8% | EKVX NSCLC 94.5% | SN12C renal 78.8% | UO-31 renal 74.8% | ACHN renal 83.6% | CAKI-1 renal 83.1% | A498 renal 101% | CCRF-CEM leukemia 88.7% | MOLT-4 leukemia 44.9%

O=C(/C=C/Nc1ccc2oc(=O)ccc2c1)c1cc2cc(Br)ccc2oc1=O
inactive: HCT-15 colon 102% | HT29 colon 103% | U251 CNS 102% | PC-3 prostate 98% | SK-MEL-5 melanoma 103% | UACC-62 melanoma 97.5% | LOX IMVI melanoma 99.3% | SK-MEL-28 melanoma 112% | SK-MEL-2 melanoma 107% | EKVX NSCLC 105% | SN12C renal 102% | UO-31 renal 81.4% | TK-10 renal 124% | ACHN renal 107% | CAKI-1 renal 92.5% | A498 renal 144% | CCRF-CEM leukemia 120% | MOLT-4 leukemia 115%

O=C(C1=CNC(=S)NC1c1ccc(O)cc1)c1cc2ccccc2oc1=O (centres undefined)
inactive: HCT-15 colon 104% | HT29 colon 106% | SNB-19 CNS 97.7% | U251 CNS 102% | PC-3 prostate 86.7% | SK-MEL-5 melanoma 101% | LOX IMVI melanoma 91.5% | SK-MEL-2 melanoma 101% | EKVX NSCLC 107% | SN12C renal 99.3% | UO-31 renal 72.4% | TK-10 renal 130% | ACHN renal 108% | CAKI-1 renal 87.6% | A498 renal 139% | CCRF-CEM leukemia 92% | MOLT-4 leukemia 94.1%

CC1[C@H]2[C@H](C[C@H]3[C@@H]4CC=C5c6sc(Nc7ccccc7F)nc6CC[C@]5(C)[C@H]4CC[C@@]32C)O[C@]12CC[C@@H](C)CO2 (some centres undefined)
inactive: A498 renal 17.5%
active: HT29 colon -79.3% | SNB-75 CNS -55.6% | SNB-19 CNS -37.5% | U251 CNS -88.2% | PC-3 prostate -47.2% | SK-MEL-5 melanoma -58.1% | UACC-62 melanoma -70.8% | LOX IMVI melanoma -90.4% | SK-MEL-28 melanoma -97.1% | SK-MEL-2 melanoma -83% | EKVX NSCLC -52.5% | SN12C renal -69.4% | UO-31 renal -93.1% | TK-10 renal -60.2% | ACHN renal -75.4% | CAKI-1 renal -82.2% | CCRF-CEM leukemia -21.5% | MOLT-4 leukemia -16.2%

CCOC(=O)c1ccc(Nc2nc(NN)nc(-c3ccc(OC)cc3)c2C#N)cc1
active: CCRF-CEM leukemia -5.35%
inactive: HCT-15 colon 106% | HT29 colon 115% | SNB-19 CNS 92.2% | U251 CNS 106% | PC-3 prostate 85.2% | SK-MEL-5 melanoma 90.1% | UACC-62 melanoma 93.4% | LOX IMVI melanoma 114% | SK-MEL-28 melanoma 113% | EKVX NSCLC 118% | SN12C renal 114% | UO-31 renal 93.8% | TK-10 renal 120% | ACHN renal 113% | CAKI-1 renal 105% | A498 renal 118% | MOLT-4 leukemia 36.1%

Cc1sc2c(c1C)C(c1ccc(Cl)cc1)=N[C@@H](CC(=O)NCCCCCNC(=O)COc1ccc(C3CCC(=O)NC3=O)cc1)c1nnc(C)n1-2 (some centres undefined)
inactive: HCT-15 colon 33% | HT29 colon 13% | SNB-19 CNS 23.8% | U251 CNS 45.2% | PC-3 prostate 11.3% | LOX IMVI melanoma 11.3% | SK-MEL-28 melanoma 48.3% | SK-MEL-2 melanoma 13.4% | EKVX NSCLC 29.5% | SN12C renal 18.7% | UO-31 renal 27.8% | ACHN renal 44% | CAKI-1 renal 16.4% | A498 renal 48.4% | CCRF-CEM leukemia 49.2% | MOLT-4 leukemia 16.4%
active: SK-MEL-5 melanoma -13.4% | TK-10 renal 5.57%

O=C(N1c2ccccc2Sc2ccccc21)n1ccc2cccnc21
inactive: HCT-15 colon 40.2% | HT29 colon 60.7% | SNB-19 CNS 74.3% | U251 CNS 51.3% | PC-3 prostate 39.8% | SK-MEL-5 melanoma 45.9% | UACC-62 melanoma 47.5% | LOX IMVI melanoma 44.8% | SK-MEL-2 melanoma 73.6% | EKVX NSCLC 79.3% | SN12C renal 81.1% | UO-31 renal 55.6% | TK-10 renal 90.7% | ACHN renal 88.2% | CAKI-1 renal 53.6% | A498 renal 109% | CCRF-CEM leukemia 63.2% | MOLT-4 leukemia 38.3%

COc1cc2oc(-c3cccc(C(=O)Nc4ccc(Cl)cc4)c3)cc(=O)c2c(OCCNC(=O)[C@H](CO)NC(=O)OC(C)(C)C)c1OC
inactive: SNB-75 CNS 74.5% | SNB-19 CNS 29.7% | U251 CNS 24% | PC-3 prostate 12.9% | EKVX NSCLC 24.1% | SN12C renal 16.4% | UO-31 renal 23.6% | TK-10 renal 42.6% | ACHN renal 13.5% | CAKI-1 renal 19.1% | A498 renal 71.9%
active: HT29 colon -26.9% | SK-MEL-5 melanoma -75.2% | UACC-62 melanoma 7.14% | LOX IMVI melanoma -67.5% | SK-MEL-28 melanoma -23.8% | SK-MEL-2 melanoma -1.01% | CCRF-CEM leukemia 8.05% | MOLT-4 leukemia 5.42%

CC12CC[C@@H]3[C@]4(C)COC(c5cn[nH]c5-c5ccc(Cl)cc5)O[C@@H]4CC[C@@]3(C)[C@@H]1CC(C1=CCOC1=O)O2 (some centres undefined)
active: MOLT-4 leukemia -16.8%
inactive: HCT-15 colon 36.2% | HT29 colon 22% | SNB-19 CNS 54.5% | U251 CNS 50% | PC-3 prostate 19.4% | SK-MEL-5 melanoma 16.5% | UACC-62 melanoma 33.4% | LOX IMVI melanoma 46.2% | SK-MEL-28 melanoma 39.2% | SK-MEL-2 melanoma 29.7% | EKVX NSCLC 36.1% | SN12C renal 48.5% | UO-31 renal 21% | ACHN renal 33.8% | CAKI-1 renal 49.8% | A498 renal 85.6% | CCRF-CEM leukemia 32.8%

Cn1cc(-c2cc(N)n3nc(-c4cn(C)c5ncc(Br)cc45)cc3n2)c2cc(Br)cnc21
inactive: SK-MEL-5 melanoma 34.8% | SK-MEL-2 melanoma 39.5% | EKVX NSCLC 85.1% | SN12C renal 12.4% | UO-31 renal 45.8% | CAKI-1 renal 56.6% | A498 renal 114%
active: HCT-15 colon -76.6% | HT29 colon -85% | U251 CNS -62.1% | PC-3 prostate 1.06% | UACC-62 melanoma -82.3% | LOX IMVI melanoma -100% | SK-MEL-28 melanoma -49.9% | TK-10 renal -10.2% | ACHN renal 1.23% | CCRF-CEM leukemia 3.66% | MOLT-4 leukemia -54.3%

COc1ccc(NC(=O)[C@H](CO)NC(=O)OC(C)(C)C)cc1C(=O)Nc1cccc(C2CC(=O)c3c(cc(OC)c(OC)c3OC)O2)c1 (some centres undefined)
inactive: HT29 colon 49.4% | SNB-75 CNS 51.4% | SNB-19 CNS 69.2% | U251 CNS 61.9% | PC-3 prostate 49.8% | SK-MEL-5 melanoma 27.9% | UACC-62 melanoma 49.1% | SK-MEL-28 melanoma 71.4% | SK-MEL-2 melanoma 53.1% | EKVX NSCLC 81.2% | SN12C renal 49% | UO-31 renal 40.4% | TK-10 renal 103% | ACHN renal 56.2% | CAKI-1 renal 38.6% | A498 renal 105% | CCRF-CEM leukemia 23.3% | MOLT-4 leukemia 16.2%

N/C(=N\c1nc2ccccc2s1)NC(=O)Nc1ccc(Cl)cc1Cl
active: HT29 colon -90.1% | SNB-75 CNS -68.8% | SNB-19 CNS -23.5% | U251 CNS -97.9% | PC-3 prostate -2.3% | SK-MEL-5 melanoma -56.5% | LOX IMVI melanoma -96.8% | SK-MEL-28 melanoma -33.2% | SK-MEL-2 melanoma -49.9% | EKVX NSCLC -42.5% | SN12C renal -88.7% | UO-31 renal -93% | TK-10 renal -84.9% | ACHN renal -87.4% | CAKI-1 renal -87.7% | A498 renal -84.6% | CCRF-CEM leukemia 5.6% | MOLT-4 leukemia 6.86%

C=C1CC[C@@H]2[C@]3(C)COC(c4cn[nH]c4-c4ccc(C)cc4)O[C@@H]3CC[C@@]2(C)[C@@H]1C/C=C1/C(=O)OCC1O (some centres undefined)
active: HT29 colon -6.69% | U251 CNS -63.3% | SK-MEL-5 melanoma -63.9% | UACC-62 melanoma -31.3% | SK-MEL-28 melanoma 6.8% | SN12C renal 7.06% | UO-31 renal 4.54% | ACHN renal -53.5% | CCRF-CEM leukemia -17.8%
inactive: SNB-75 CNS 87.8% | SNB-19 CNS 37.7% | PC-3 prostate 37.6% | SK-MEL-2 melanoma 51.4% | EKVX NSCLC 12.9% | TK-10 renal 49% | CAKI-1 renal 50.3% | A498 renal 133% | MOLT-4 leukemia 13.9%
